# Compounds with a hit are over-represented: about 32% of the library has one in this group of screens.
# PostGolgi yeast: phenotypic screen on post-Golgi transport, primary screen. post-Golgi transport phenotypic cell assay. inhibition, % at 10 µM. 0.9% of 98,000 active;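 also: yeast cells grown in 1536-well plates; yeast grown about 18 h at 30C before absorbance read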
# PostGolgi ctrl: growth inhibition of yeast control strain, primary screen, counter-screen for post-Golgi transport modulator project. 5% of 98,000 active. inhibition, % at 10 µM. efflux-deficient yeast background strain, growth absorbance A615, 16 h. AID 738, 2007
# CYP2C19 inhib: blockers of cytochrome P450 2C19 activity – biochemical, luminescence, ADME assay, primary screen; 21% of 96,000 active; CYP2C19 Supersomes, luciferin-H EGE luminescence, 30 min; inhibition, % at 5 µM; P33261;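 active = CYP2C19 inhibition above a set limit at 5 µM in the primary screen, cut at about 50% in these data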;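 also: plate controls were negative control wells for no effect and 2.5 mM tranylcypromine positive control for full effect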
# Target sequence (P33261 whole entry, looked up): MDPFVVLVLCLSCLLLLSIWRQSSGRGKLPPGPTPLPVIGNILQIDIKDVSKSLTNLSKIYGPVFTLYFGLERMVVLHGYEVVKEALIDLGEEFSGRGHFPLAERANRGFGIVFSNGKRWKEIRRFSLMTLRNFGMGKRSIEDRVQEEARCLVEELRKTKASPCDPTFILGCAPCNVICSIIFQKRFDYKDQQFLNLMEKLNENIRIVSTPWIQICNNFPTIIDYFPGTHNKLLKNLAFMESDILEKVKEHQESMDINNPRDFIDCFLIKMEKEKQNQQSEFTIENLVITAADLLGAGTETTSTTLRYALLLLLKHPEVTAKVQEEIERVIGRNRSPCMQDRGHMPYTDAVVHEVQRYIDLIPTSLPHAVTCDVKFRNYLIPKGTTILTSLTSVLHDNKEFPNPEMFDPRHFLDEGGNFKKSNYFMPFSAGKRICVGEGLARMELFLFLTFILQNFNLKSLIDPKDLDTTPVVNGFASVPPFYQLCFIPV
# CYP2C19 act: human CYP2C19 activators, primary screen, biochemical, luminescence; Cytochrome P450 2C19 (Homo sapiens), P33261; recombinant CYP2C19, luciferin-H EGE luminescence; active compounds read high; 0 = fully inhibited enzyme, 1 = untreated enzyme; activation factor at 5 µM; 96,000 tested, under 10 active;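 active = activation factor of at least 2 at 5 µM in the primary screen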;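 also: 0 = wells with 2.5 mM tranylcypromine and 1 = vehicle-only wells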
# CYP2C9 act: human CYP2C9 activators, primary screen, biochemical, luminescence; recombinant CYP2C9, luciferin-H conversion; active compounds read high; factor 1 = untreated enzyme, 0 = blocked; Cytochrome P450 2C9 (Homo sapiens), P11712; activation factor at 5 µM; 1.4% of 96,000 active;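 active = activation factor of 2 or more for CYP2C9 at a 5 µM dose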;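 also: 0 = sulfaphenazole-blocked wells and 1 = vehicle-only wells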
# CYP2C9 inh: blockers of cytochrome P450 2C9 activity – biochemical, luminescence, ADME assay, primary screen; P11712; inhibition, % at 5 µM; CYP2C9 Supersomes, luciferin-H conversion; 20% of 96,000 active; AID 777, 2007;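 active = blocking of liver enzyme CYP2C9 beyond about 50% at 5 µM, limit read from the data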
# Active calls of the source: *; nt = no result given. Rule as the data show it, unless noted: active = inhibition above about 30%; inactive = the rest.
SMILES,PostGolgi yeast,PostGolgi ctrl,CYP2C19 inhib,CYP2C19 act,CYP2C9 act,CYP2C9 inh
CCCn1c(SCC(=O)NCCc2ccc(OC)c(OC)c2)nc2c1c(=O)n(C)c(=O)n2C,21.5,-1.0,7.2,0.9,0.8,20.5
O=C(O)Cn1cc(C(=O)c2ccco2)c2ccccc21,20.4,-7.1,-7.3,1.1,1.1,-5.1
Cc1cc(NC(=O)CSc2nnc(-c3cccs3)n2N)no1,-4.3,0.3,-13.9,1.1,1.1,-14.2
CC(C)OCCCN1C(=O)c2ccccc2C1C(=O)NC1CCCCC1 (configuration not stated),5.0,2.9,-7.1,1.1,1,0.6
COc1cc2c(cc1OC)C(c1cccs1)CC(=O)N2 (configuration not stated),1.2,-2.0,-10.4,1.1,1,3.7
CC(CNC(=O)C(=O)NC(C)CCc1ccccc1)Cc1ccccc1 (configuration not stated),-3.4,3.8,7.7,0.9,0.9,13.0
Cc1cc(N2CCOCC2)n2nc(-c3cccc(F)c3)cc2n1,-0.3,1.4,nt,nt,nt,nt
CCOc1ccc(NC2c3ccccc3C(=O)N2Cc2ccco2)cc1 (configuration not stated),6.5,6.4,23.1,0.8,0.3,74.4*
Cc1ccc(C)c(-n2nnnc2Sc2nnnn2-c2ccccc2)c1,11.3,21.4,nt,nt,nt,nt
Cc1ccccc1NC(=S)NCc1cccs1,-4.6,2.8,47.0,0.5,0.8,16.1
CCSc1nnc(-c2cccc(S(=O)(=O)N(CC)CC)c2)n1Cc1ccccc1,-9.7,11.6,90.5*,0.1,0.2,76.5*
CC(C)C(NS(=O)(=O)c1ccc2c3c(cccc13)C(=O)N2)C(=O)O (configuration not stated),nt,nt,-0.8,1,1,2.7
Cc1ccc(C2C(C(=O)c3cccs3)=C(O)C(=O)N2CCN2CCOCC2)o1 (configuration not stated),3.1,-0.1,-16.6,1.2,1.2,-16.9
CCOc1ccc(NS(=O)(=O)c2ccc(NC(C)=O)c(OC)c2)cc1,2.9,8.9,51.8*,0.5,0.7,25.3
CCOC(=O)n1c(=O)n(Cc2ccccc2Cl)c2ccccc21,8.4,46.9*,84.6*,0.2,0.5,47.8
COc1cccc(/C=N/NC(=O)c2cc(-c3cccn3C)n[nH]2)c1,3.8,3.6,1.1,1,1.1,-12.3
CCc1nc2ccccc2c(C(=O)OCC(=O)NCCCN2CCCC2=O)c1C,18.2,-7.5,20.9,0.8,1.3,-28.0
NC(=O)NC(=O)CSc1cccc(C(F)(F)F)c1,6.7,6.9,nt,nt,nt,nt
NC(=O)CN1CCN(C(=O)Nc2ccccc2)CC1,7.3,4.2,-3.9,1,1.1,-7.3
Cn1nc(C(F)(F)F)cc1C(=O)NC1CCCCCC1,-0.6,11.7,49.8,0.5,0.8,17.0
Cc1ccc2cc(CN(Cc3nnnn3Cc3ccco3)CC3CCCO3)c(=O)[nH]c2c1C (configuration not stated),-3.5,-0.3,82.2*,0.2,0.1,86.2*
CNC(=O)c1sccc1SCc1c(Cl)cccc1Cl,-3.7,46.0*,37.6,0.6,0.9,11.7
Cc1nc(C(=O)Nc2ccc(F)cc2)nn1-c1ccc([N+](=O)[O-])cc1,29.0,3.6,4.6,1,0.8,19.6
CCOC(=O)N1CCN(C(=O)c2cc(C)no2)CC1,9.3,-2.9,71.2*,0.3,1.1,-6.0
Cc1ccc(NC(=O)c2cc(N3CCOCC3)nc3ccccc23)cc1,-1.7,27.6,4.0,1,0.6,35.5
SMILES,PostGolgi yeast,PostGolgi ctrl,CYP2C19 inhib,CYP2C19 act,CYP2C9 act,CYP2C9 inh
CCc1ccc(NC(=O)COn2nnc3ccc(S(=O)(=O)N(C)C)cc32)cc1,-1.8,-2.3,82.4*,0.2,0.2,81.5*
CCN(CC)S(=O)(=O)c1ccc(OC)nc1,3.8,1.2,31.9,0.7,0.8,23.8
Cc1ccn2cc(CNS(=O)(=O)c3ccc(Cl)s3)nc2c1,-5.7,-6.2,29.7,0.7,0.8,22.9
CCCCN1CCc2c1nc1ccc(Br)cc1c2N,3.9,2.1,45.0,0.6,0.9,12.3
CCN(CC)C(=O)CSc1nc2c(sc(=S)n2Cc2ccco2)c(=O)n1-c1ccccc1,6.9,11.1,35.9,0.6,0.5,52.4*
COc1ccc(/C=C2\N=C3CCCCCN3C2=O)cc1OC,4.5,8.1,-0.7,1,0.9,7.2
Cc1cc2nn(-c3cccc4ccccc34)nc2cc1NC(=O)c1cccs1,11.8,21.1,29.5,0.7,0.7,29.2
CCc1ccc(-c2nc(CSCC(=O)N3CCN(c4ncccn4)CC3)c(C)o2)cc1,-5.1,28.7,29.2,0.7,0.3,75.0*
COc1ccc([N+](=O)[O-])cc1NC1CCCCC1,-2.3,11.6,4.5,1,0.9,10.1
Cc1ccc2ncccc2c1NS(=O)(=O)c1ccccc1,-4.3,9.7,57.2*,0.4,0.6,35.2
CCCn1c(N)c(C(=O)COC(=O)c2c(C)noc2C)c(=O)n(C)c1=O,-15.8,-10.2,13.6,0.9,0.5,50.6*
CSC1=N/C(=C\c2ccc(C)cc2)C(=O)S1,2.4,13.5,2.3,1,0.9,10.1
CCC1=C(OC(=O)c2ccccc2)C(C)(C)C(c2ccccc2)OC1=O (configuration not stated),-6.9,13.0,7.6,0.9,0.8,16.0
O=C(Nc1nccs1)c1ccc(COc2ccccc2Br)o1,0.0,18.2,88.1*,0.1,0.1,90.6*
COc1cc(C2C(C#N)=C(N)Oc3cc(C)oc(=O)c32)cc2c1OCO2 (configuration not stated),7.0,-5.0,19.9,0.8,0.5,53.7*
COc1ccc(OC)c(NC(=O)CSc2nnc(CNC(=O)COc3ccc(Cl)cc3)o2)c1,1.1,12.3,60.7*,0.4,1.1,-9.8
COc1ccc(S(=O)(=O)Cc2ccc(C(=O)N3CCN(c4ccccc4F)CC3)o2)cc1,-5.0,32.2*,49.2,0.5,0.1,88.7*
Cc1ccc(C)c(C(=O)NC2CC(C)(C)NC(C)(C)C2)c1,-5.0,22.2,54.2*,0.5,1,3.4
COc1ccc(C2CC(c3ccc(Cl)c(Cl)c3)Nc3nc(N)nn32)cc1 (configuration not stated),1.3,36.3*,16.1,0.8,0.8,23.6
CCOc1ccc(NC(=O)CSc2nnc(-c3ccccc3Cl)n2Cc2ccco2)cc1,7.5,35.2*,86.1*,0.1,0,96.4*
CCC(=O)NC1=C(NC(C)c2ccccc2)C(=O)c2ccccc2C1=O (configuration not stated),2.9,-5.3,29.9,0.7,0.5,52.2*
CC(C)COc1ccc(C(=O)Nc2scc(-c3ccc(Cl)cc3Cl)c2C(N)=O)cc1,-4.6,9.9,29.5,0.7,0.3,67.3*
COc1ccc(OC)c(C(=O)CN2C(=O)NC(C)(c3ccccc3)C2=O)c1 (configuration not stated),7.8,19.3,98.8*,0,2*,-96.5
O=S(=O)(c1ccc(SCCO)nc1)N1CCCC1,-6.6,5.1,38.2,0.6,1.2,-19.9
Cn1c(=O)n(CCN2CCOCC2)c(=O)c2c1nc1n2CCCN1c1ccccc1,nt,nt,11.4,0.9,0.8,23.6
